Bioassay records: PubChem, National Center for Advancing Translational Sciences (NCATS)
Sfp inh = blocks B. subtilis Sfp PPTase activity. Potency, µM, inactives show largest response in the series, negative = inhibition, hits mostly inhibitors. actives 3.5% (n = 310,000). Biochemical Sfp PPTase activity, qHTS. Q9F4F7;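 also: the enzyme is Sfp with the accession as filed and its product quenches rhodamine fluorescence; 0% = enzyme reaction without inhibitor and -100% = no enzyme wells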
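Buffer: 50 mM Hepes-Na pH 7.6, 10 mM MgCl2, 0.01% Nonidet P-40, 0.01% BSA. Enzyme 15 nM, pre-exposed to compound 15 min; substrates then added and fluorescence change tracked over 30 min.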
JMJD2A Tudor = blocks the human JMJD2A Tudor domain | O75164 | AlphaScreen JMJD2A-Tudor / H3K4me3 peptide binding | Potency, µM (highest dose often 114 µM), for inactives: at the top dose activity change, negative = inhibition, actives largely listed as inhibitors | actives 4.4% (n = 390,000); also: % is scaled to controls: 0 for no effect and ±100 for the full control effect; nearly all actives have a fitted effect of over 50% in size
HP1b binding inh = blocks HP1-beta chromodomain binding to methylated histone tails; AlphaScreen HP1-beta / biotin-H3K9me3 peptide binding; P83916; Potency, µM (doses to about 114 µM), without a hit: at the top dose activity change, negative = inhibition, hits mostly inhibitors; actives 0.56% (n = 390,000); also: nearly all actives have a fitted effect of over 70% in size
Target sequence (P83916 whole entry, looked up): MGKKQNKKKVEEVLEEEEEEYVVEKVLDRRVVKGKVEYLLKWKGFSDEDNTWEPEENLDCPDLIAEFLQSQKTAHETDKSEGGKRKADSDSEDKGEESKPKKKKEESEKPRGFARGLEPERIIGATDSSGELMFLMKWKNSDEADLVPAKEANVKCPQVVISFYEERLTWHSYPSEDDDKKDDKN
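HP1-beta protein (50 nM final) preincubated 30 min at room temperature with biotinylated H3(1-18)K9me3 peptide (50 nM) in PBS pH 7.4, 0.01% Tween-20, then compound added for 30 min. AlphaScreen streptavidin donor/nickel chelate acceptor beads (10 ug/mL final), 30 min dark, luminescence read.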
G9a inh = G9a (human) methyltransferase inhibition; Q96KQ7; G9a H3K9 monomethylation, AlphaScreen, 2 h; Potency, µM (top dose mostly 102 µM), for the others: at the highest dose activity, negative = inhibition, most hits filed as inhibitors; actives 8.8% (n = 350,000); also: % is scaled to controls: 0 for no effect and ±100 for the full control effect; nearly all actives have a fitted effect of over 75% in size
Target sequence (Q96KQ7 913-1193 limits assumed): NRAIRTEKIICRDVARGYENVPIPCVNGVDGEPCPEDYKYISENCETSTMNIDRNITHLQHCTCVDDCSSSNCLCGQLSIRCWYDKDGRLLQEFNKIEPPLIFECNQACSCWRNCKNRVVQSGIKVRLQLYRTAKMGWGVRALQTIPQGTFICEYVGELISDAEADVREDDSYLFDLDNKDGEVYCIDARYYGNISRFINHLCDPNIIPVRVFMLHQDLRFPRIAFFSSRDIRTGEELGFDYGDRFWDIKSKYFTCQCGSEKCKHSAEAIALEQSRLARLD
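Quantitative HTS format: methyltransferase activity on a biotin-tagged H3K9 peptide is measured by AlphaScreen, using a rabbit anti-monomethyl-H3K9 antibody with streptavidin donor and anti-IgG acceptor beads. Final levels are 20 nM enzyme, 500 nM peptide, 20 uM SAM; 2 h RT.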
BAZ2B block = BAZ2B (human) inhibition; AlphaScreen BAZ2B-H3K14Ac peptide displacement; Potency, µM (top dose mostly 114 µM), for the others: at the highest dose activity change, negative = inhibition, most hits filed as inhibitors; actives 4.4% (n = 360,000); Q9UIF8; also: % is scaled to controls: 0 for no effect and ±100 for the full control effect; nearly all actives have a fitted effect of over 60% in size
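BAZ2B 50 nM plus b-H3(5-23)K14Ac 50 nM, PBS pH 7.4/0.01% Tween-20, 30 min RT; compound added (max 110 uM), 30 min RT; streptavidin donor/Ni-chelate acceptor beads 10 ug/mL final, 20 min dark; AlphaScreen read.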
* = called active by the depositor; u = inconclusive; x = no result shown; [ ] = dose if it differs, or a comment. The list is not random: actives were taken first. Their share in the collection is about 12%. Calls follow the shape of the dose curve; as a rule, active = well fitted curve in the direction sought with a large enough effect; inconclusive = small, poorly fitted or top-dose-only effect, or another doubt; inactive = no such curve, though single readings can be large; an effect the other way counts as inactive or inconclusive. Potency is read from the fitted curve at half-maximal effect.

SMILES	Sfp inh	JMJD2A Tudor	HP1b binding inh	G9a inh	BAZ2B block
CCOC(=O)N/N=C(/C)c1ccc([N+](=O)[O-])o1	2.0%	x	x	-5.1%[59 µM]	2.5%[57.1 µM]
NNc1nnc2c3cc(F)ccc3n(Cc3ccccc3)c2n1	-2.0%	-16.2%	27.7%	x	u
Cc1cccc(OCCNc2cc(N3CCN(C)CC3)ccc2[N+](=O)[O-])c1	-9.8%	39.8µM*	50.1µM*	17.1%[59 µM]	u
Cc1ccc(-c2cc(NC(=O)CCl)n(-c3ccccc3)n2)cc1	13.1%	79.4µM*	-2.7%	-45.9%	-17.8%
O=C(CC(=O)Nc1ccc(Cl)cc1)N/N=C\c1cccc(F)c1	13.7%	-10.6%	-9.3%	19.7%	-4.4%
Cc1ccc(C)c(N(C(=O)Cn2nnc3ccccc32)C(C(=O)NC(C)(C)C)c2ccsc2)c1 (centres undefined)	7.2%	-13.4%	32.5%	x	20.0%
Nc1c(-c2ccccc2)sc2ccc3ccccc3[n+]12	35.5µM*	5.4%	26.7%	1µM*	-37.0%
CCN1C(=O)/C(=C\N(C)C)c2ccccc21	-6.7%	-15.4%	9.0%	10.0%[59 µM]	-1.0%
Cc1[nH]n(-c2ccccc2)c(=O)c1C(=O)c1ccccc1	17.4%	-28.4%	34.6%	u	-30.1%
C[N+]12CCCCC1C(COC(=O)c1ccc3c(c1)OCO3)CCC2 (centres undefined)	7.2%	20µM*	u	u	u
Cc1ccc(NC(=O)N/C=C/c2ccco2)cc1	u	50.1µM*	-11.0%	u	79.4µM*
COc1cc(O)c(C(CCN2CCCCC2)c2ccc(N(C)C)cc2)c(OC)c1 (centres undefined)	-17.7%	39.8µM*	u	u	u
Cc1nnc(NC(=O)CSc2nnc(CNC(=O)C34CC5CC(CC(C5)C3)C4)n2C2CCCCC2)s1	18.3%	-20.1%	25.2%	4.6%[59 µM]	8.0%
Cc1ccc2nc(N3CCN(Cc4nnnn4C4CCCC4)CC3)c(C#N)cc2c1	11.0%	27.1%	101.1%	u	35.7%
CCN(c1cccc(C(F)(F)F)c1)S(=O)(=O)c1ccc2c(c1)CCN2C(=O)C1CC1	0.3%	10.4%	50.1%	2.6%[59 µM]	-5.1%
O=S(=O)(Nc1ccc(N2CCOCC2)cc1)c1ccc(F)cc1	6.2%	-17.2%	-0.4%	u	-26.6%
Cc1onc(-c2ccccc2)c1C(=O)NC(=S)Nc1sc2c(c1C#N)CCC(C)C2 (centres undefined)	-5.8%	-30.8%	-1.4%	3.55µM*	u
CNC(=O)NC(=O)C(C)OC(=O)c1c(C)noc1C (centres undefined)	-7.8%	1.3%	13.2%	-30.7%[59 µM]	7.3%
CC(C)Nc1ccc(Nc2ccnc3cc4ccccc4cc23)cc1	-18.8%	11.2µM*	25.1µM*	8.91µM*	15.8µM*
Cc1[nH]n(-c2ccccc2)c(=O)c1N=Nc1c(O)cc(S(=O)(=O)N(C)C)c2ccccc12	x	20µM*	17.8µM*	3.55µM*	7.94µM*
CCOc1ccccc1OCCOCCOc1c(Cl)cccc1Cl	2.8%	60.6%	147.9%	121.0%[59 µM]	167.4%
NS(=O)(=O)c1ccc(CCNC(=O)COC(=O)/C=C/c2ccc(OC(F)F)cc2)cc1	x	-4.7%	27.5%	-20.7%	9.9%
CCNC(=O)CC1C(=O)N(c2ccc(F)cc2)C(=O)N1CCC(C)C (centres undefined)	11.2%	-3.3%	7.8%	13.7%[12.7 µM]	-3.0%
Cc1ccc(S(=O)(=O)NCCOC(=O)Nc2sc(=S)n(C)c2C)cc1	56.2µM*	-9.4%	u	31.6µM*	u
O=S(=O)(c1cc(Cl)cc(Cl)c1O)N1CCC2(CC1)OCCO2	5.8%	-5.9%	17.4%	63.9%	-2.6%
SMILES	Sfp inh	JMJD2A Tudor	HP1b binding inh	G9a inh	BAZ2B block
O=C(O)C(=O)Cc1c[nH]c2ccccc12	u	44.7µM*	u	25.1µM*	u
COc1ccccc1N(CC(=O)Nc1ccc2c(c1)OCO2)S(=O)(=O)c1ccccc1	-5.3%	u	-3.5%	28.2µM*	56.2µM*
O=S(=O)(Nc1nc2n(n1)C(c1ccc(F)cc1)C=C(c1ccccc1)N2)c1ccccc1 (centres undefined)	x	-5.3%	39.5%	u	2.6%
O=C(O)c1ccc(N2CCc3ccccc32)c([N+](=O)[O-])c1	11.2%	-30.1%	-3.7%	u	u
CCOC(=O)C1CCN(C(c2cc3ccc(C)cc3[nH]c2=O)c2nnnn2C2CCCCC2)CC1 (centres undefined)	35.5µM*	-17.9%	6.9%	22.4µM*	-4.8%
COc1cccc(C2C(C(=O)Nc3ccc(Cl)cc3)=C(C)Nc3c(C(=O)Nc4ccccc4)cnn32)c1OC (centres undefined)	x	-28.3%	33.0%	15.1%[59 µM]	11.6%
Cc1ccc(F)cc1NC(=O)C1C2CCC(O2)C1C(=O)O (centres undefined)	6.7%	-24.5%	19.2%	79.4µM*	25.0%
Cc1nn(-c2ccccc2)c(OC(=O)C(C)C)c1Sc1ccc(Cl)cc1	x	-33.1%	4.2%	4.47µM*	-2.9%
CC(=O)N(C1=C(Cl)C(=O)c2ccccc2C1=O)C1CCCCC1	0.794µM*	1.58µM*	7.94µM*	x	22.4µM*
NC(=O)c1c(NC(=O)CCCC(=O)O)sc2c1CCCCCC2	79.4µM*	-30.9%[57.1 µM]	u	50.1µM*	1.9%
Cc1n[nH]c(=S)n(/N=C/c2cccs2)c1=O	u	25.1µM*	22.2%	8.0%	-2.4%
COc1cccc(Cn2c(=O)c(-c3cccs3)nc3cnc(N4CCNCC4)nc32)c1	17.8µM*	x	x	11.7%[0.501 µM]	x
Nc1n[nH]c(S(=O)(=O)CCCc2ccccc2)n1	15.1%	-14.4%[11.4 µM]	66.7%	50.1µM*	-3.5%
Cc1cc(C)n(-c2ncccc2[N+](=O)[O-])n1	-5.6%	-4.7%	2.9%	x	-0.3%
O=C(CCc1nc(-c2ccccc2)no1)NCc1ccco1	-15.7%	-17.4%	-3.2%	-16.8%[59 µM]	5.2%
COC(=O)c1ccccc1NC(=O)COC(=O)c1ccccc1N=Nc1ccc(N(C)C)cc1	4.8%	31.6µM*	u	8.91µM*	8.91µM*
COc1ccc(C(=O)NCC(=O)N/N=C/c2ccco2)cc1OC	6.1%	-8.2%	28.5%	70.8µM*	-7.9%
Cc1occc1C(=O)n1cnc2ccccc21	-11.9%	x	x	u	11.4%
Cc1cc(C(=O)CN2C(=O)NC(C)(c3cccc(Br)c3)C2=O)c(C)n1Cc1ccco1 (centres undefined)	-3.1%	-30.9%	-15.8%	50.1µM*	-3.1%
CC(OC(=O)c1cc[n+]([O-])cc1)C(=O)Nc1ccc(Cl)cn1 (centres undefined)	6.2%	-7.2%	36.0%	u	13.3%
CC(C)(CNC(=O)CCC1CCCC1)CNC(=O)CCC1CCCC1	4.7%	10.7%	30.1%	x	3.5%
Cc1ccc(C(=O)N/C(=C\c2ccco2)C(=O)NCCCn2ccnc2)cc1	1.8%	22.4µM*	19.8%	-8.4%[59 µM]	7.94µM*
CCN(CC)CCN(C(=O)c1ccc2ncsc2c1)c1nc2cc3c(cc2s1)OCO3	35.5µM*	50.1µM*	-24.6%	x	39.8µM*
CCCc1cc(=O)oc2cc(OCC(=O)Nc3ccccn3)ccc12	-8.7%	-16.0%	28.6%	x	-8.3%
Cc1ccc(NCN2C(=O)C3C4C=CC(C4)C3C2=O)cc1 (centres undefined)	0.0%	17.8µM*	-8.1%	7.0%	8.9%
COc1ccc(N2CCN(C(=O)c3cc4c(=O)n(Cc5ccco5)ccc4nc3C)CC2)cc1	x	-29.7%	25.4%	-0.6%[59 µM]	u
